Rows were chosen to be rich in hits. Some 12% of all compounds tested hit in one or more screens of this group.
SARS PLpro yeast: qHTS of Yeast-based Assay for SARS-CoV PLP. S. cerevisiae expressing SARS-CoV PLpro, growth rescue. Potency, µM (doses to about 32.9 µM), for inactives: top-dose activity, positive = growth rescue, hits mostly activators. actives 0.19% (n = 330,000). AID 485353, 2010; calls by dose curve; note: 0% is about no effect; nearly all actives have a fitted effect of over 55% in size
AMA1-RON2 inh: qHTS for Inhibitors of AMA1-RON; Towards Development of Antimalarial Drug Lead: Primary Screen; AID 720542, 2013; AlphaScreen AMA1-biotinylated RON2 peptide binding; Plasmodium falciparum AMA1 (3D7) - RON2 peptide interaction; actives 0.2% (n = 360,000); Potency, µM (highest dose often 58.2 µM), for the others: at the highest dose activity change, negative = inhibition, hits mostly inhibitors;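 note: 0% = vehicle wells and -100% = peptide control; nearly all actives have a fitted effect of over 45% in size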
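AMA1 (3D7) with his tag at 25 nM final met compounds first, then biotinylated RON2 peptide at 25 nM; detection used donor plus acceptor beads, 10 µg/mL apiece, read by AlphaScreen after 30 min at room temperature.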
HCV inh: qHTS Assay for Inhibitors of Hepatitis C Virus (HCV); Huh7.5.1 HCVcc-Cre infection, luciferase reporter, 44 h; Potency, µM (top dose mostly 41.8 µM), for inactives: at the highest dose activity change, negative = inhibition, usual class: inhibitors; actives 3.4% (n = 340,000); AID 651820, 2012; note: % is set by controls: 0 for no effect and ±100 for the full control effect
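Cells seeded at 1,000/well and cultured 4 h, then compounds added followed by HCVcc-Cre virus (~0.5 moi). After 44 h further culture, luciferase substrate was added, plates held 15 min at room temperature, and luminescence read for 15 sec.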
NS1 inh: qHTS Assay for Inhibitors of Influenza NS1 Protein Function; Potency, µM (top dose mostly 46.1 µM), without a hit: at the highest dose activity, positive = more growth; actives 0.4% (n = 270,000); AID 2326, 2010; calls by dose curve; note: actives are rising curves; nearly all actives have a fitted effect of over 50% in size
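Recovery from NS1-induced slow growth read by OD600 in budding yeast switched to galactose assay medium (pH 6.0, -URA) at 1:100 dilution. Compound 23 nl per well; the matching strain lacking NS1 serves as control.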
Pf growth 96h: Primary qHTS for delayed death inhibitors of the malarial parasite plastid, 96 hour incubation. P. falciparum luciferase reporter growth, 96 h. Potency, µM (top dose mostly 28.7 µM), inactives show at the top dose activity change, negative = inhibition, usual class: inhibitors. actives 6.9% (n = 320,000); note: % is set by controls: 0 for no effect and ±100 for the full control effect
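Luminescence readout: decreased luciferase signal marks inhibited growth of reporter-expressing P. falciparum in infected red cells (2% hematocrit, 0.05% parasitemia final), exposed to compound two generations (96 h, 37 C, 5% CO2).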
Pf growth 48h: Primary qHTS for delayed death inhibitors of the malarial parasite plastid, 48 hour incubation | Potency, µM (highest dose often 28.7 µM), without a hit: at the top dose activity change, negative = inhibition, most hits filed as inhibitors | actives 5.9% (n = 310,000) | P. falciparum luciferase growth in erythrocytes, 48 h; note: % is set by controls: 0 for no effect and ±100 for the full control effect
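Growth was read as firefly luciferase luminescence after a 48 h, 37 C, 5% CO2 exposure of compounds to reporter-bearing P. falciparum cultures (0.1% parasitemia, 2% hematocrit final) in Albumax-supplemented RPMI 1640.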
Starred values were filed as active, the others as inactive; ? = inconclusive; . = no result shown; [ ] = remark or other dose. Unless noted, calls come from the whole dose curve; as a rule, active = well fitted curve in the direction sought with a large enough effect; inconclusive = small, poorly fitted or top-dose-only effect, or another doubt; inactive = no such curve, though single readings can be large; an effect the other way counts as inactive or inconclusive. Potency is the fitted concentration of half-maximal effect.

SMILES	SARS PLpro yeast	AMA1-RON2 inh	HCV inh	NS1 inh	Pf growth 96h	Pf growth 48h
COc1cc(C(=O)Oc2cc(N)n(S(=O)(=O)c3ccc(F)cc3)n2)cc(OC)c1OC	0%	0%	20%	-7%	4.7µM*	2%
CCn1c(=O)c(C(=O)CN2CCN(S(=O)(=O)c3ccc(C)cc3C)CC2)c(N)n(Cc2ccccc2)c1=O	13%	-12%	?	-15%	8.3µM*	?
CC1CN(Cc2ccco2)C(=S)NC1=O (stereo not given)	.	-3%	3%	.	.	.
COC(=O)C1=CN(c2ccc(F)cc2)C=C(C(=O)OC)C1c1ccc(O)cc1	-3%	16%	11µM*	-4%	0%	10%[0.00184 µM]
CCOC(=O)C1CCCN(C(=S)Nc2cccc(Cl)c2C)C1 (stereo not given)	?	-12%	7%	2%	?	23%
Cc1oc2c(CN3CCCC3)c(O)ccc2c(=O)c1-c1ccccc1	1%	-3%	1%	-4%	12µM*	?
CCN(CC)c1ccc(/C=N/c2sc3c(c2C#N)C2CCN3CC2)c(O)c1	0%	-6%[11.6 µM]	4.5µM*	1%	-6%	-12%
O=C(NC1CCCCC1)c1ccc(-c2ccccc2)cc1	.	-6%	0%	.	.	.
Cc1ccc(-c2nc(Nc3ccc(N4CCOCC4)cc3)c3ccccc3n2)cc1	-4%	?	?	-23%	?	13µM*
O=C(O)c1ccc(Nc2nc(-c3ccccc3)nc3ccccc23)cc1	2%	0%	-12%	1%	24%	?
Cc1cc(OC(=O)c2ccco2)c2c3c(c(=O)oc2c1)CCCC3	-11%	23%	?	-45%	3.7µM*	.
Cn1ccc2c(-c3ccc(C(=O)O)cc3)cc3c(c21)C1CCC3C1 (stereo not given)	.	-1%	.	.	.	.
O=C(c1cccc(Cl)c1)N1CCN(c2ncnc3c2cnn3-c2ccccc2)CC1	0%	14%	-8%	1%	9%	?
CC(=O)Nc1c(C(=O)O)[nH]c2ccccc12	-5%	-3%	16%	2%	10µM*	6%
COc1ccc(C[C@H]2CN3C(=NC[C@@H]3Cc3ccc(O)cc3)N2C[C@H](C)NC(=O)c2ccc(C)c(Br)c2)cc1	1%	2%	?	2%	0.83µM*	1.5µM*
COc1ccc(C(=O)NC(NC(=O)c2ccc(OC)cc2)c2ccccc2F)cc1	0%	-4%	-22%	-1%	4%	-6%
CCc1ccc(OCCCC(=O)NCc2ccco2)cc1	-2%	-5%	10%	-9%	50%	?
Cc1cc(OCCN2CC2)c2ccccc2n1	-1%	.	.	6%	10µM*	13µM*
CSc1ccc(CNC(C)C(O)c2ccccc2)cc1 (stereo not given)	1%	0%	12%	1%	-2%	1.9µM*
CC1=C(C(=O)Nc2cc(C(=O)N3CCC(C)CC3)ccc2C)SCCO1	4%	-21%	8%	0%	?	11%
CCN1CCN(c2c(S(=O)(=O)c3ccc(C)c(C)c3)cnc3ccc(F)cc23)CC1	-2%	-5%	-5%	5%	2.3µM*	?
C=CCNC(=S)Nc1cccc(NC(=S)NCC=C)c1	15%	41%	4%	0%	?	13µM*
CCc1cc(=O)oc2cc(OCC(=O)NCCCn3ccnc3)c(Cl)cc12	4%	7%	11%	5%	-4%	0%
Clc1cccc(Cl)c1C[n+]1ccc2ccccc2c1	-1%	-4%	?	-1%	32%	2.1µM*

Screening results as filed in PubChem.
